The full list was thinned out, with hits kept by preference.
ERG Ets-DNA blk: ERG Ets/DNA interaction inhibition; Potency, µM (series often up to 76.9 µM), for the others: at the top dose FP activity, negative = inhibition, most hits filed as inhibitors; hit rate 0.028% among 370,000; P11308; fluorescence polarization, His-ERG Ets domain / labelled DNA; active means well fitted inhibition curve with a large enough effect in the polarisation, with a control signal flat; inconclusive means small, poorly fitted or top-dose-only effect, or effect the other way, or a change in a side signal; inactive means no such curve, though single readings can be large or run the other way; the % refers to the polarisation;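 further: polarization taken with two DNA probes labelled with fluorescein and Texas red; % of control where 0% means no effect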
Target sequence (P11308 whole entry, looked up, the tested form may be a part): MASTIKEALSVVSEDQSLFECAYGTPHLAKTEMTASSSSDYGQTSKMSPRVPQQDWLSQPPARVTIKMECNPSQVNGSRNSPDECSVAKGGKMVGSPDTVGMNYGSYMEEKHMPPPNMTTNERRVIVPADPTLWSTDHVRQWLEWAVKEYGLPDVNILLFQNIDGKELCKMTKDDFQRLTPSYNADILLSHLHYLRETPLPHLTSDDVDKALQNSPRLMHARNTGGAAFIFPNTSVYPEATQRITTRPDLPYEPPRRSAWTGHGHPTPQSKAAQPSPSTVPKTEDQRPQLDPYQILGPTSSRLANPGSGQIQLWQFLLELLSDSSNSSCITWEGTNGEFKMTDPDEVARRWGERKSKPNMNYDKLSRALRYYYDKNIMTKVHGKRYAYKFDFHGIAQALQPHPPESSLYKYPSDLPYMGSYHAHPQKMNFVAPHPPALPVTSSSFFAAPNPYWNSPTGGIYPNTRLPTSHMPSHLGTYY
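His-tagged ERG Ets domain (1 uM in the protein solution; 300mM KCl, 50mM Tris-HCl, 1mM EDTA, 1mM DTT, pH 7.5) received compound, then a probe mix of 5 nM fluorescein-DNA and 100nM Texas-615-DNA. Fluorescence polarization was read for both dyes.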
TexasRed fluor: Texas Red fluorescence interference in TRb-SRC2 counter-screen; Potency, µM (top dose mostly 106 µM), for the others: at the highest dose fluorescence change, negative = quenching; hit rate 0.29% among 280,000; TRb/SRC2 Texas Red total fluorescence interference; AID 1479; active means well fitted curve in either direction with a large enough effect; inconclusive means small, poorly fitted or top-dose-only effect; further: on the % scale 0 is the no-effect control and ±100 the full control effect
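Human TRb ligand-binding domain at 0.6 uM with 20 nM Texas Red SRC2 peptide in Tris buffer containing 1 uM T3 and 5% DMSO, incubated with compound 5 h at ambient temperature. Total fluorescence (555/632 nm) calculated as parallel + 2 × perpendicular.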
TRb SRC2 PPI: TRbeta-SRC2 interaction inhibition; hit rate 0.065% among 280,000; TRbeta-SRC2 peptide binding, fluorescence polarization; receptor liganded with 1 µM T3; AID 1469; Potency, µM (doses to about 106 µM), without a hit: top-dose activity change, negative = inhibition, actives largely listed as inhibitors; active means well fitted inhibition curve with a large enough effect; inconclusive means small, poorly fitted or top-dose-only effect, or effect the other way;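 further: plate controls were bound peptide for no effect and peptide without receptor for full effect; nearly all actives have a fitted effect of over 50% in size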
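Binding of a 20-amino-acid Texas Red SRC2 peptide (20 nM) to TRb ligand-binding domain (0.6 uM) with agonist T3 at 1 uM was followed by fluorescence polarization after a 5 hr room-temperature incubation.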
* hit, by the source's call; i = inactive; ? = inconclusive; . = no result shown; [ ] = remark or other dose. Potency means the concentration at half of the fitted maximal effect.

SMILES	ERG Ets-DNA blk	TexasRed fluor	TRb SRC2 PPI
O=c1c(O)cc(C2Oc3cc(O)cc(O)c3CC2O)cc2c(C3Oc4cc(O)cc(O)c4CC3O)cc(O)c(O)c12 (stereo not given)	.	28µM*[quencher]	1%
CCCS(=O)(=O)N1CC(=O)N(c2cc(C)cc(C)c2)C(C)(C(=O)NC2CCCCCC2)C1 (stereo not given)	3%	-18%	1%
CN(C)c1ccc(C(=C2C=CC(=[N+](C)C)C=C2)c2c(O)c(S(=O)(=O)[O-])cc3cc(S(=O)(=O)O)ccc23)cc1	.	?	9%
CCN(CC)c1cc2c(cc1F)c(=O)c(S(=O)(=O)c1ccccc1)cn2Cc1ccccc1	3%	-16%	-1%
Nc1ccc(C(=O)OCC(=O)N2CCN(C(=O)c3ccco3)CC2)cc1[N+](=O)[O-]	7%	0.16µM*[quencher]	-12%
CCS(=O)(=O)c1ncc(Cl)c(C(=O)Nc2ccc(S(=O)(=O)N(C)c3ccccc3)cc2)n1	1%	-13%	2%
COC(=O)N/N=C/c1cc(N=Nc2ccccc2Cl)ccc1O	4%	40µM*[quencher]	?
O=C(Nc1ccc(F)c(Cl)c1)N1CCC(CN2CCc3ccccc3C2)CC1	1%	-14%	0%
Cc1csc(NC(=O)c2cc(-c3ccco3)nc3ccccc23)n1	14%	7.1µM*[quencher]	-21%[53 µM]
COC(=O)c1ccccc1NC(=O)c1nc(-c2ccc(Cl)cc2)n2c1CCCCC2	0%	20µM*[quencher]	-9%
COc1ccc(CC(=O)OCC(=O)NCc2ccc(Cl)cc2)cc1	12%	-2%	-2%
Cc1ccc(CNCc2ccccc2)s1	0%	18µM*[quencher]	-13%
O=C(Cn1c(-c2cccs2)cc2ccccc21)NCCCN1CCN(c2ccc(F)cc2)CC1	0%	63µM*[quencher]	?
CCc1nn2c(-c3ccccc3OC)ccnc2c1-c1ccccc1	-3%	-1%	6%
CCN1C(=O)c2ccccc2Sc2ccc(NC(=O)Nc3ccccc3OC)cc21	-3%	-4%	-3%
COc1ccc(N(C)C(=O)Cn2cnc3sc(C)c(S(=O)(=O)N4CCN(c5ncccn5)CC4)c3c2=O)cc1	4%	0%	0%
Cc1ccc(OCC(=O)N(Cc2ccco2)Cc2ccco2)cc1	-3%	0%	-12%
Cc1ccc(S(=O)(=O)/N=C/c2c(O)ccc3ccccc23)cc1	18%	.	.
CCOc1cc2[nH]c(=O)n(CCCCC(=O)N3CCN(c4ccccc4)CC3)c(=O)c2cc1OCC	1%	0%	-2%
CC(=O)c1ccc(NC(=O)c2nc(-c3ccc(Cl)cc3)n3c2CCCCC3)cc1	0%	1%	-2%
COc1ccc(-c2csc(NC(=O)C3CC(=O)N(c4ccc5c(c4)OCCO5)C3)n2)cc1 (stereo not given)	-6%	-6%	14%
CC(=O)NNc1cc(N2CCOCC2)nc(N2CCOCC2)n1	?	32µM*[fluorescent]	28µM*
CCN1CCN(C(=O)c2ccc3c(c2)N(Cc2ccc(Cl)cc2)C(=O)c2ccccc2S3(=O)=O)CC1	-8%	1%	1%
CCOc1ccc(-n2cc(C(=O)Nc3ccccc3OCC)c3cc(OC)c(OC)cc3c2=O)cc1	1%	-2%	1%
COc1ccc(CCNC(=O)Cn2nc(C)n3c(cc4occc43)c2=O)cc1OC	2%	-4%	7%
SMILES	ERG Ets-DNA blk	TexasRed fluor	TRb SRC2 PPI
CCOC(=O)N1CCN(Cc2nc3cc(NC(=O)c4ccccc4OC)ccc3n2C(C)C)CC1	1%	8%	-3%
CCc1cc2c(nc1CC)CCN(CC/C(C)=N/O[C@@H](C)CN1CCCCc3nc(C)c(C)cc31)C2	.	-5%[11.2 µM]	-4%[11.2 µM]
Cc1cccc(S(=O)(=O)c2cn(C)c3cc(N4CCN(c5ccccc5)CC4)c(F)cc3c2=O)c1	8%	56µM*[quencher]	?
Oc1ccc(N=Cc2ccc(-c3cccs3)s2)cc1	?	9%	32µM*
CC(=O)c1ccc(NC(=O)CSc2nccn2C2CCCC2)cc1	0%	2%	1%
COC(=O)N/N=C/c1cc(N=Nc2ccccc2)ccc1O	-9%	-3%	8%
COc1ccc(CNS(=O)(=O)c2ccc3c(c2)CC(C)N3C(=O)C2CC2)cc1 (stereo not given)	-8%	.	.
Cc1cc(-c2ccccc2)n2nc(-c3cccc(Br)c3)cc2n1	-4%	-2%	1%
COc1ccc(C(=O)NCC(c2cccnc2)N2CCc3ccccc32)cc1OC (stereo not given)	6%	2%	-6%
Cc1ccc(CN2CCN(/N=C/c3ccc(C(=O)O)cc3)CC2)cc1	-17%	0.063µM*[quencher]	-6%
C=C[C@@H]1CN2CC[C@@H]1C[C@H]2[C@H](O)c1ccnc2ccc(OC)cc12	.	.	-4%
COc1cc(Nc2ncc3c(n2)CCN(Cc2cc(Br)cs2)C3)cc(OC)c1	-15%	-2%	1%
CCOc1ccc(N=C2NC(=O)S/C2=C\c2ccc(Cl)cc2)cc1	11%	0%	-16%
Cc1nc2c(-c3ccccc3)c(C)[nH]n2c(=O)c1Cc1ccccc1	6%	0%	6%
COC(=O)c1ccc(NC(=O)N2CCC(CN3CCc4ccccc4C3)CC2)cc1	5%	112µM*[quencher]	-30%
Cc1ccc(NC(=O)CN(C)C(=O)Cn2cc(C(F)(F)F)ccc2=O)cc1	-12%	-3%	-4%
CCCCCCCC/C=C\CCCCCCCC(=O)OC[C@@H](O)[C@H]1OC[C@H](O)[C@H]1O	.	2%[201 µM]	6%[201 µM]
CSc1ccc(CCNC(=O)c2ccc(-n3c(C)cc4c3CCC(C)C4)cc2)cc1 (stereo not given)	1%	22µM*[quencher]	-11%
COc1ccc(NC(=O)c2cn3c4c(ccc(Cl)c4c2=O)OC(C)C3)cc1OC (stereo not given)	7%	25µM*[quencher]	-18%
CCCCCCCCCCCCCCCCCC(N)=O	.	-1%[201 µM]	-1%[201 µM]
Cc1ccc(CNCc2ccccc2Cl)s1	0%	-3%	2%
Cc1c(N/N=C(\C#N)C(=O)c2ccccc2)c(=O)n(-c2ccccc2)n1C	5%	2.2µM*[quencher]	-12%
CC(=O)CC(=O)Nc1ccccc1C	.	-5%[201 µM]	-2%[201 µM]
O=C(O)c1ccc(/C=N/N2CCN(Cc3ccc(Cl)cc3)CC2)cc1	7%	0%	-6%
COc1ccc(C(=O)NCc2ccc3c(c2)cc(C)n3C)cc1	32µM*	21%	-20%
SMILES	ERG Ets-DNA blk	TexasRed fluor	TRb SRC2 PPI
CSc1nc(C)cc(Nc2cccc(C(=O)O)c2)n1	-2%	6%	0%
COC(=O)c1ccc(NC(=O)c2cc3cc4ccc(OC)c(Cl)c4nc3s2)cc1	0%	-6%	-11%
O=C(NCc1ccc(Cl)cc1)C1CCN(c2nn3cc(-c4ccc(F)cc4)nc3s2)CC1	-2%	-23%	1%
CN(C(=O)CSc1nc2ccccc2[nH]1)c1ccc(F)cc1	3%	6%	6%
O=C(Cn1cnc2c(nc3n2CCCCC3)c1=O)Nc1ccc(F)c(Cl)c1	0%	18µM*[quencher]	-7%
CCCOc1ccc(C2C(=O)N(C3CCC(C)CC3)CC(=O)N2CCc2ccccc2)cc1OC (stereo not given)	0%	-2%	-1%

Bioassay records (PubChem BioAssay)
